Drawing on PubChem BioAssay (NCI), this text covers growth for 9 compounds.

Compounds without any hit were thinned out: in the full panel of roughly 83,000, 20% have a hit.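 Note: values are percent growth. 100 is the growth of untreated cells, values between 100 and 0 indicate rising inhibition; between -100 and 0 indicates cell death.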 Activity calls are given as the source filed them. The calls were made as follows: active = growth percent below 10; inactive = the rest.

This assay concerns MDA-MB-468 breast. In words: NCI-60 one-dose screen, 48 h (100 = growth as untreated, 0 = no growth, -100 = all killed). Conditions: 10 µM unless noted.
Regarding `O=C(COc1ccc(-c2nc3cc(Cl)c(Cl)cc3[nH]2)cc1)N=Nc1c(O)[nH]c2ccccc12`, the growth is -49.5% (active). In the case of `COc1ccc(-c2nc3c(c(-c4ccc(Cl)cc4)nn3-c3ccccc3)c(-c3ccccc3)c2C#N)cc1`, the growth was 108% (inactive). For `C=CCN=C1NC(=O)/C(=C/c2cc(C(C)(C)C)c(O)c(C(C)(C)C)c2)S1`, the growth is 43.4% (inactive). Regarding `Cc1c(C)c(N2C(=O)C=CC2=O)c(C)c(C)c1N1C(=O)C=CC1=O`, the growth is 96.5% (inactive). On to `COc1cc(/C=N/NC(=O)c2ccccc2Nc2ccnc(C(F)(F)F)c2)ccc1O`, for which the growth is 80.5% (inactive).

With `CN1CCN(c2ccc(Nc3nc(NCCCNS(=O)(=O)c4cccc5ccccc45)c4sccc4n3)cc2)CC1`, the growth is -70.5% (active). Next, `CCOc1ccc(NC(=S)N2CCC(CCCC3CCN(C(=S)Nc4ccc(OCC)cc4)CC3)CC2)cc1`: 58.7% (inactive); `O=C(CSc1nnc(-c2ccc(Cl)c(Cl)c2)n1-c1ccccc1)Nc1ccc(C(=O)/C=C/c2ccc(Cl)cc2)cc1`: 98.4% (inactive); `CN1CCN(Cc2ccc(NC(=O)c3cncc(C#Cc4cnc(N)c5ccc(C#N)cc45)c3)cc2C(F)(F)F)CC1`: -58.4% (active).
